Compounds with a hit are over-represented: about 3.7% of the library has one in this group of screens.
PfHsp90 set2: inhibits growth of yeast expressing Plasmodium falciparum Hsp90; 310,000 compounds, 0.32% hits; inhibition, % at 9.4 µM; S. cerevisiae expressing PfHsp90, BacTiter-Glo ATP, 48 h; yeast lacking PDR1 and PDR3 efflux regulators;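 active means every replicate shows inhibition above about 80%, whatever the replicate mean, limit read from the data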;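 further: 0% = DMSO neutral controls and 100% = 20 µM radicicol positive controls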
tim10-1 inh: tim10-1 yeast growth inhibition; S. cerevisiae tim10-1 ts strain growth, BacTiter-Glo, 24 h; inhibition, % at 20 µM; 330,000 compounds, 2.2% hits;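 active means inhibition of at least 40%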;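 further: mutant grown at 25 °C; 0% = DMSO wells with yeast and 100% = wells holding no yeast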
tim23-1 inh: growth inhibitors of tim23-1 mutant yeast. S. cerevisiae tim23-1 growth, BacTiter-Glo luminescence, 24 h. inhibition, % at 20 µM. 330,000 compounds, 1.3% hits. AID 463212;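 active means growth inhibition of the mutant yeast at or above 50%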;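 further: temperature-sensitive mutant grown at 25 °C; plate controls were DMSO-treated mutant yeast for no effect and medium wells lacking yeast for full effect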
TIM10 inh: inhibits growth of TIM10 yeast strain; inhibition, % at 10 µM; 330,000 compounds, 1.4% hits; S. cerevisiae TIM10 strain growth, BacTiter-Glo luminescence, 24 h; AID 463195;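 active means inhibition of 40% or more at the single tested concentration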;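 further: wild-type TIM10 isogenic control strain grown at permissive 25 °C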
V-ATPase pHluor: regulators of yeast V-ATPase proton transport | 350,000 compounds, 0.37% hits | S. cerevisiae, pHLuorin cytosolic pH fluorescence | AID 504577 | response, % at 10 µM; in the data active means response mostly above about 7.3%, no sharp cut-off; inactive means mostly below about 5.4%; further: actives read high
Starred values were filed as active, the others as inactive; nt = not tested or not shown.

SMILES | PfHsp90 set2 | tim10-1 inh | tim23-1 inh | TIM10 inh | V-ATPase pHluor
CNC(=O)NC(=O)CSc1ccc(S(=O)(=O)N(C)C2CCCCC2)cn1 | nt | 21.3 | 31.0 | 12.5 | -1.4
Cc1nn(-c2ccccc2)nc1CNC(=O)C1CC1 | 4.1 | -11.0 | 7.0 | -1.4 | -0.3
Cn1cccc1C(=O)NC1CCCCCC1 | nt | 2.5 | 4.9 | -2.4 | 0.5
Cc1sc2ncnc(N/N=C/c3ccccc3O)c2c1C | 100.6* | nt | nt | nt | 0.3
Cc1ccc2c(C)c(C(=O)N3CCCCC3CO)oc2c1C (stereo unspecified) | 14.4 | 32.1 | 32.0 | 11.1 | 0.4
COc1ccc2nc(N3CCCC3)c(C#N)cc2c1 | -13.5 | 15.7 | 15.8 | -1.4 | 11.4*
Cc1ccc(/C(N)=N/OC(=O)Cc2cccs2)cc1 | 28.5 | 16.4 | 18.8 | 22.8 | -2.3
COc1ccc(NC(=O)C2CC3CCC2C3)c(OC)c1 (stereo unspecified) | nt | 12.2 | 10.4 | 21.2 | -2.3
CCN(CC)C1=CC2=CC(=C(C#N)C#N)CCC2CC1 (stereo unspecified) | -2.3 | 19.1 | -16.5 | -3.9 | 219.1*
COc1cccc(CN(C(=O)c2ccccc2)C2CCS(=O)(=O)C2)c1 (stereo unspecified) | -5.0 | -4.3 | 7.3 | 1.1 | 28.7*
CCN(C(=O)COC(=O)c1ccc([N+](=O)[O-])o1)C1CCCCC1 | nt | 19.0 | 32.0 | 15.4 | 4.3
Cc1c(CCCl)c(Cl)n2c(nc3ccccc32)c1C#N | 102.7* | nt | nt | nt | -103.2
O=c1nc(/C=C/c2ccc(O)c(O)c2)oc2ccccc12 | 7.1 | nt | nt | nt | -5.1
CCOc1ccc(C2c3[nH]c4ccccc4c3CCN2CCCn2cccn2)cc1 (stereo unspecified) | -23.7 | 10.6 | 15.9 | 0.3 | 0.1
CCOC(=O)c1ccc(OCCOc2ccccc2C)cc1 | -37.1 | -28.3 | -6.8 | -17.2 | 0.0
COc1ccc(CCN2C(=O)C=CC2=O)cc1OC | 104.4* | nt | nt | nt | 12.3
CCC(C)(C)C1CCc2[nH]nc(C(=O)NCc3ccc(OC)cc3)c2C1 (stereo unspecified) | -18.7 | 18.7 | 31.5 | -0.2 | 1.5
CC(=O)c1cccc(NC(=O)Cn2cnc(S(=O)(=O)N3CCCC3)c2)c1 | 20.3 | -1.0 | -10.8 | 5.5 | -1.2
O=C(NC12CC3CC(CC(C3)C1)C2)c1ccc(-c2ccc(Cl)cc2)o1 | -32.5 | 26.6 | 14.1 | 31.2 | 0.7
CCCc1cc(=O)oc2cc(OCC(=O)NCCN3CCOCC3)c(Cl)cc12 | nt | nt | nt | nt | -2.0
Cc1nn(-c2ccccc2)c(C)c1CNC(=O)c1ccc(S(=O)(=O)NCc2ccco2)cc1 | nt | 8.4 | 11.3 | -0.5 | 20.5*
CCc1c(C)nc2ncnn2c1NC1CCCc2ccccc21 (stereo unspecified) | -62.3 | 22.8 | -67.9 | -26.9 | 13.3*
N#CC1(NC(=O)CN2c3cccc4cccc(c34)S2(=O)=O)CCCCC1 | nt | 15.5 | 20.7 | 1.7 | 2.8
COc1ccc(C(CNC(=O)c2cc(S(=O)(=O)N3CCCC3)ccc2Cl)N2CCCC2)cc1 (stereo unspecified) | 11.6 | 2.4 | -4.2 | -4.1 | -0.9
COc1ccc(C2=CC3=C(Br)C(=O)C(C)(OC(=O)C4CCCC4)C(=O)C3=CO2)cc1 (stereo unspecified) | 110.2* | 17.6 | 18.1 | 12.3 | 1.1
SMILES | PfHsp90 set2 | tim10-1 inh | tim23-1 inh | TIM10 inh | V-ATPase pHluor
C=CC(n1cncn1)C(O)(c1ccccc1)c1ccccc1 (stereo unspecified) | 104.8* | -45.1 | -293.5 | -217.7 | 2.9
Cc1cc(C)c(S(=O)(=O)NCC23C=CC(O2)C2C(=O)N(c4ccccc4)C(=O)C23)c(C)c1 (stereo unspecified) | 103.9* | 31.3 | 21.9 | 25.5 | 2.2
CCOC(=O)N1CCN(CC(O)COc2ccccc2[N+](=O)[O-])CC1 (stereo unspecified) | 14.4 | 18.8 | -7.0 | -17.1 | -1.2
O=C(/C=C/c1ccccc1)NC(=S)NNC(=O)c1cnccn1 | 108.6* | 8.5 | 33.3 | -3.6 | -1.4
COc1cccc(CNC(=O)CSc2nnc3c(n2)[nH]c2ccccc23)c1 | -5.9 | 1.9 | 6.7 | -16.1 | -4.6
CCOc1cc(C=NNC(=O)c2cccc(S(=O)(=O)N3CCCC3)c2)ccc1O | -3.3 | 2.0 | -1.2 | 9.4 | 0.4
Cn1ncc(S(=O)(=O)Cc2ccccc2)c(Cl)c1=O | 7.5 | 2.5 | 1.5 | 16.1 | 19.2*
CC12C=CC3(CN(Cc4ccccc4)C(=O)C3C1C(=O)NCc1ccco1)O2 (stereo unspecified) | 31.6 | 13.7 | 16.0 | 2.5 | 16.9*
Clc1ccccc1CN(Cc1ccco1)Cc1nnnn1C1CCCC1 | 84.6* | 11.3 | 7.4 | -15.6 | 0.5

Assay outcomes (PubChem BioAssay)
